Assay outcomes as filed in PubChem BioAssay.
Only some compounds are listed: those with a hit (about 14% of all), similar ones and a draw of the others.
NS1 inh: qHTS Assay for Inhibitors of Influenza NS1 Protein Function | Potency, µM (highest dose often 46.1 µM), for the others: at the top dose activity, positive = more growth | 0.4% of 270,000 active | AID 2326, 2010; calls by dose curve; note: potency is the fitted concentration of half-maximal effect; actives are rising curves; nearly all actives have a fitted effect of over 50% in size
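In this qHTS, NS1 from influenza A is expressed in budding yeast, where it slows growth. Cells are switched from glucose to 2% galactose medium (pH 6.0, -URA), treated with compound, and growth recovery is read at OD600.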
Shiga inhibitor: A qHTS for Small Molecule Inhibitors of Shiga Toxin. Vero cells, Shiga toxin protein synthesis inhibition reporter. inhibition, % at 38.7 µM. 9.2% of 290,000 active. AID 2315, 2010; in the data active = inhibition mostly above about 28%, no sharp cut-off; inactive = mostly below about 43%; note: 0% is about no effect
FBPA Giardia inh: qHTS Assay for Inhibitors of Fructose-1,6-bisphosphate Aldolase from Giardia Lamblia; A8B2U2; purified Giardia FBPA; Potency, µM (series often up to 59.6 µM), inactives show top-dose activity, negative = inhibition, actives largely listed as inhibitors; 0.71% of 290,000 active; note: potency is the fitted concentration of half-maximal effect; % is set by controls: 0 for no effect and ±100 for the full control effect; nearly all actives have a fitted effect of over 55% in size
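40 nM FBPA preincubated 10 min at RT with compound (up to 57.5 uM final), then substrate plus GAPDH/TPI/NAD/arsenate coupling and diaphorase/resazurin added. Fluorescence read after 20 min at RT, 525/598 nm.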
LmPK inh: qHTS Assay for Inhibitors of Leishmania Mexicana Pyruvate Kinase (LmPK); Q27686; purified LmPK, Kinase-Glo ATP luminescence, 1 h; Potency, µM (top dose mostly 57.5 µM), for inactives: at the highest dose activity change, negative = inhibition, hits mostly inhibitors; 0.37% of 290,000 active; note: potency is the fitted concentration of half-maximal effect; % is set by controls: 0 for no effect and ±100 for the full control effect
Target sequence (Q27686 whole entry, looked up): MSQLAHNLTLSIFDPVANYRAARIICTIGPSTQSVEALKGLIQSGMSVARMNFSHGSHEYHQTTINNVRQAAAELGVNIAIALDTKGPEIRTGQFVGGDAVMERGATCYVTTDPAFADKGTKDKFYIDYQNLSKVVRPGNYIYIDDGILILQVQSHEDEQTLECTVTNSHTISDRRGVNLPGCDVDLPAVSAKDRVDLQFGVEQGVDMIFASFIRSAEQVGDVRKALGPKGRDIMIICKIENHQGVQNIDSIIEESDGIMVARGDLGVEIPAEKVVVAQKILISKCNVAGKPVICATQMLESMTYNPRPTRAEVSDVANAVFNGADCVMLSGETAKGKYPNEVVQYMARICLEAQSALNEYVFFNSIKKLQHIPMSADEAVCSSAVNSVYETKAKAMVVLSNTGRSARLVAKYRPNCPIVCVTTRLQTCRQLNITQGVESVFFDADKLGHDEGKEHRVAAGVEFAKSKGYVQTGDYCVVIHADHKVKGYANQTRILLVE
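Kinase-Glo luminescence read after 1 h RT reaction of 0.1 nM LmPK with 0.5 mM PEP and 0.1 mM ADP. Activity scaled between uninhibited and enzyme-free controls.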
CHX counter: Cycloheximide Counterscreen for Small Molecule Inhibitors of Shiga Toxin. 12% of 300,000 active. max response, %. cell reporter, cycloheximide protein synthesis inhibition counterscreen; in the data active = max response mostly above about 13%, no sharp cut-off; inactive = mostly below about 14%; note: read at 38.3 µM for the half of the compounds with a filed dose; 0% is about no effect
Active calls of the source: *; ? = inconclusive; · = no result given; + = active, no number. Unless noted, calls come from the whole dose curve; as a rule, active = well fitted curve in the direction sought with a large enough effect; inconclusive = small, poorly fitted or top-dose-only effect, or another doubt; inactive = no such curve, though single readings can be large; an effect the other way counts as inactive or inconclusive.

SMILES	NS1 inh	Shiga inhibitor	FBPA Giardia inh	LmPK inh	CHX counter
CCN1C(=O)[C@H]2[C@@H](c3ccc(C)cc3)N3C(=O)N(c4ccc(OC)cc4)C(=O)[C@@]3(C)[C@H]2C1=O	7%	-3	-3%	6%	-1
O=C(Nc1cccc([N+](=O)[O-])c1)Nc1cnccn1	2%	-1	13%	-6%	-3
COc1ccccc1CN(C)C(=O)c1ccc(COc2ccccc2)cc1	-41%	16	5%	0%	11
CCOC(=O)c1ccc2c(c1)[nH]c(=S)n2CC	-1%	88*	-15%	4%	29*
COc1ccc(CCC(=O)OCC(=O)Nc2ccccc2)cc1	-24%	68	-3%	7%	20*
COc1ccc(S(=O)(=O)NCCCN2CCCC2=O)c(OC)c1	3%	14	·	-7%	-1
CCOC(=O)Cn1nc(/C=C/c2ccc(C(C)C)cc2)ccc1=O	-3%	33	-1%	5%	9.7*
Cc1ncc([N+](=O)[O-])n1CC(=O)Nc1cc(Cl)ccc1Cl	-1%	-2	-10%	-1%	-8
CC(=O)COc1ccc2c(C)c(-c3ccccc3)c(=O)oc2c1	·	58*	-8%	-8%	45*
O=C(Nc1cccc2ncccc12)c1cc2ccccc2o1	-49%	-2	-4%	2%	-3
O=C(C1CC(=O)N(c2ccc(F)cc2)C1)N1CCCCC1 (configuration not stated)	13%	0	11%	-2%	7
O=C(COc1ccccc1Cl)Nc1ccc(C(=O)O)cc1NC(=O)COc1ccccc1Cl	12%	16	·	-1%	9
O=C(OCc1ccc(Cl)c(Cl)c1)c1ccccn1	-78%	20	-1%	-24%	13
Cc1cccc(Nc2nc(-c3ccncc3)cs2)c1	·	143*	-10%	7%	42*
CC(=O)NN1C(=O)c2ccccc2NC1c1ccco1 (configuration not stated)	·	17	6%	-2%	11
O=c1oc2ccccc2cc1-c1csc(NN=C2CCCC2)n1	14%	15	-4%	0%	14*
CCOc1ccc(C)cc1S(=O)(=O)Nc1ccc(Cl)cn1	5%	-7	12%	-3%	-4
COCCn1c(C(=O)N2CCCC2)cc2c1C[C@H]1CN(C(=O)c3ccccc3)[C@@](Cc3ccc(F)cc3)(C(=O)OC)[C@@H]21	-28%	-16	-2%	-1%	-5
O=C(COc1ccccc1Cl)N1CCc2ccccc21	-14%	101*	14%	-10%	41*
COc1ccc(CC(=O)Nc2cc(Cl)ccc2O)cc1	-48%	8	-1%	2%	11*
O=C(NCc1cccs1)c1nc(-c2cccs2)no1	·	66*	-7%	0%	21*
CCCCOC(=O)c1sc2nc(C)cc(C)c2c1N	-60%	48*	-28%	5%	27*
Cc1ccc(C(=O)CN2C(=O)C(C)Oc3ccccc32)cc1 (configuration not stated)	-6%	39	2%	-12%	33*
Cc1ccc(NC(=O)c2sc3ncn(CC(=O)N4CCOCC4)c(=O)c3c2C)c(Br)c1	8%	-5	·	8%	-6
O=[N+]([O-])c1cccc(/C([O-])=C(/C(=S)Nc2cccc3ccccc23)[n+]2ccccc2)c1	?	64*	-56%	3%	27*
SMILES	NS1 inh	Shiga inhibitor	FBPA Giardia inh	LmPK inh	CHX counter
CN1CCN(C(=O)c2ccccc2-c2nc(-c3ccccc3)no2)CC1	-8%	62	-8%	-2%	22*
Cc1ccc2nc(C(F)C(F)(F)F)[nH]c2c1 (configuration not stated)	1%	44*	5%	3%	22*
O=C(/C=C/c1ccccc1)c1cc(Br)ccc(=O)c1O	-181%	23	-18%	14%	-2
c1ccc2sc(-c3ccc4c(c3)OCO4)nc2c1	-15%	52*	-1%	10µM*	34*
Cc1cc(-c2nc3ncccc3o2)ccc1N	-22%	85*	0%	-24%	45*
CCOC(=O)NC[C@H](Cc1ccc(OCCc2nc(-c3ccccc3)oc2C)cc1)N/C(C)=C\C(=O)c1ccc(C(F)(F)F)cc1	·	·	-7%	·	·
OC(COc1ccc(Br)cc1)CN1CCN(c2ccccc2)CC1 (configuration not stated)	-4%	-5	6%	-4%	-3
CCOC(=O)c1c(C)[nH]c(N=Nc2ccccc2Cl)c1C	-52%	97*	-23%	0%	65*
COc1ccc(NC(=O)CCN2C(=O)c3ccccc3S2(=O)=O)cc1	12%	12	-1%	2%	19
CC#CCN(Cc1ccco1)C(=O)C1CCC(=O)N(Cc2ccccc2F)C1 (configuration not stated)	-4%	29	·	-7%	32*
CCCNC(=O)C(Cc1ccccc1)NS(=O)(=O)c1ccc2c(c1)c(=O)n(C)c(=O)n2C (configuration not stated)	1%	-12	9%	-1%	-5
COc1ccc(-c2c(C3C4C=CCC(C)C4C(=O)N3Cc3ccccc3)ccc3ccccc23)cc1OC (configuration not stated)	·	20	-5%	·	6
Nc1ccc(-c2nc3ncccc3o2)c(Cl)c1	-6%	60*	-3%	-5%	31*
COc1ccc2c(c1)O[C@@H]1c3ccc(OC)cc3OCC21 (some centres not stated)	·	·	3%	·	·
N=C1CCCN1CC(=O)c1ccc(Br)cc1	2%	+	5%	-4%	46*
O=C(Cc1cccs1)N/N=C/C(Cl)=C/c1ccccc1	·	118*	3%	3%	31*
O=c1[nH]cc(N(CCO)CCO)c(=O)[nH]1	-1%	-10	-1%	-1%	-3
O=C(O)/C=C/c1coc2ccc(F)cc2c1=O	-6%	+	10%	-3%	23*
CC(C)(C)c1cc(CCC(=O)NCC2CCCO2)cc(C(C)(C)C)c1O (configuration not stated)	5%	-11	·	-8%	-3
CCOc1ccc(NC(=O)C2CCCN(c3cnccn3)C2)cc1 (configuration not stated)	-3%	-8	·	6%	6
N#CC1=C2SCN(c3ccccc3)CN2C(=O)CC1c1c(Cl)cccc1Cl (configuration not stated)	11µM*	24	?	-12%	-1
CCCCc1cc(=O)oc2cc(C)cc(OCC(=O)N3CCC(C(=O)O)CC3)c12	28%	-5	-4%	-2%	0
CC(=O)OCC(=O)[C@@]12OC3(CCCC3)OC1CC1C3CCC4=CC(=O)C=C[C@@]4(C)[C@]3(F)C(O)C[C@]12C (some centres not stated)	·	·	-9%	·	·
COc1ccc(-n2c(=O)c(C)nc3cnc(Oc4ccccc4)nc32)cc1	·	·	-3%	·	·
COc1cccc(OC)c1C(=O)NNC(=O)c1cccnc1	0%	-15	4%	-2%	18*
SMILES	NS1 inh	Shiga inhibitor	FBPA Giardia inh	LmPK inh	CHX counter
COc1ccc(NC(=O)c2scc(S(=O)(=O)C(C)C)c2N)cc1	-2%	75*	-6%	?	35*
CC1CCCCC1NC(=O)/C(C#N)=C/c1ccc2c(c1)OCCO2 (configuration not stated)	4%	39*	-1%	5%	14
C/C(=N\NC(=O)c1ccccn1)C12CC3CC(CC(C3)C1)C2	2%	54*	-14%	0%	31*
O=c1c(-c2ccc(F)cc2)nc2cnc(N3CCNCC3)nc2n1-c1ccccc1	·	·	15%	·	·
COc1ccc(C2(C)NC(=O)N(CC(=O)NCc3ccccc3F)C2=O)cc1 (configuration not stated)	-6%	-14	5%	6%	2
O=C1/C(=C/c2ccccc2Cl)SC(=S)N1CCC(=O)N1CCCCC1CCO (configuration not stated)	-10%	5	-3%	1%	9
